CYP2C19 activ = cytochrome P450 2C19 (human) activation. P33261. recombinant CYP2C19, luciferin-H EGE luminescence; active compounds read high; 0 = fully inhibited enzyme, 1 = untreated enzyme. activation factor at 5 µM. 96,000 tested, under 10 active;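 active = activation factor of at least 2 at 5 µM in the primary screen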
CYP2C19 inh = inhibitors of human CYP2C19 | CYP2C19 Supersomes, luciferin-H EGE luminescence, 30 min | 96,000 compounds, 21% hits | P33261 | inhibition, % at 5 µM;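 active = CYP2C19 inhibition above a set limit at 5 µM in the primary screen, cut at about 50% in these data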
CYP2C9 inhib = blocks human cytochrome P450 2C9; 96,000 compounds, 20% hits; CYP2C9 Supersomes, luciferin-H conversion, luminescence; inhibition, % at 5 µM;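 active = blocking of liver enzyme CYP2C9 beyond about 50% at 5 µM, limit read from the data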
CYP2C9 act = increases human cytochrome P450 2C9 activity | P11712 | recombinant CYP2C9, luciferin-H conversion, luminescence; active compounds read high; factor 1 = untreated enzyme, 0 = blocked | activation factor at 5 µM | 96,000 compounds, 1.4% hits | AID 1024;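 active = activation factor of 2 or more for CYP2C9 at a 5 µM dose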
Cav3 T inh = blocks human Cav3.2 T-type calcium channel; Cav3.2-expressing cells, Fluo-4 calcium fluorescence FDSS; active compounds read low; O95180; 100,000 compounds, 4% hits; B-score at 10 µM; AID 449739;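 active = single-dose well whose peak fluorescence ratio is a statistical outlier from its plate by either plate-standardised score or position-corrected B-score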
Of the large screens only hits and unclear results are named; the others gave an inactive call. The list is not random: actives were taken first. Their share in the collection is about 27%.

Cc1cc(C)c2c(N=CN(C)C)c(C(=O)N3CCN(c4ncccn4)CC3)sc2n1	CYP2C9 inhib 69
CC(=O)Nc1ccc(S(=O)(=O)N2CCN=C2C)cc1	none
Cc1c(N2C(=O)/C(=C/c3ccccc3)SC2=S)c(=O)n(-c2ccccc2)n1C	none
CCOc1ccc(NS(=O)(=O)c2ccc(N)cc2)cc1	CYP2C19 inh 54, CYP2C9 inhib 70
Cc1ccccc1NC(=O)c1csc2c1CCCC2	none
Cc1cnc(C(=O)Nc2nccs2)cn1	none
CCCCSc1nc(C)cc(C)c1S(=O)(=O)c1ccccc1C	CYP2C19 inh 75
O=S(=O)(c1cccc2cccnc12)n1cnc2ccccc21	none
O=C(NCc1cccs1)c1cc2c(s1)CCCC2	CYP2C19 inh 64, CYP2C9 inhib 52
N#CC1(c2ccc(NC(=O)c3ccccc3)cc2)CCCC1	none
Cc1cc(NC(=O)CSc2ccc3c(c2)OCCO3)no1	CYP2C19 inh 56.8
Cc1nn(Cc2c(F)c(F)c(F)c(F)c2F)c(C)c1NC(=O)c1ccc(COc2ccccc2Cl)cc1	none
O=C(O)c1ccccc1C(=O)NCc1ccccc1	none
Cc1ccc(S(=O)(=O)N/N=C/c2cn(C)nc2C)cc1	CYP2C19 inh 51, CYP2C9 inhib 64
CC(=O)Nc1nc(C)nc(-c2ccccc2)c1C(C)=O	none
C=CCn1c(-c2cccnc2Cl)nc2cc(Cl)c(Cl)cc21	CYP2C9 inhib 57
Cc1cc2ccccc2c(=O)n1CC(=O)N(C)c1ccc(F)cc1	CYP2C19 inh 60
O=[N+]([O-])c1cc(S(=O)(=O)Nc2ccccc2)ccc1-n1nnc2ccccc21	CYP2C19 inh 51, CYP2C9 inhib 72, Cav3 T inh -6.3
O=S(NCc1ccco1)C12CC3CC(CC(C3)C1)C2 (centres undefined)	none (no result: CYP2C19 activ, CYP2C19 inh, CYP2C9 inhib, CYP2C9 act)
O=C(NCSc1ccnc(SCNC(=O)c2ccc(F)cc2)n1)c1ccc(F)cc1	none
O=C(NCc1ccc2c(c1)OCO2)c1ccc2snnc2c1	CYP2C19 inh 66.0, CYP2C9 inhib 64.6
COc1ccc(N(CC(=O)NC2CCCC2)C(=O)Cn2nnc(-c3ccc(C)cc3)n2)cc1	Cav3 T inh -6.7 (no result: CYP2C19 activ, CYP2C19 inh, CYP2C9 inhib, CYP2C9 act)
COc1cc(-c2nnc(SCC(=O)c3ccccc3)o2)cc(OC)c1OC	none
CCOc1cc(NC(=S)NCC(C)C)c(OCC)cc1NC(=O)c1cccs1	none
N#Cc1nc(Cc2cccc3ccccc23)oc1NCCCn1ccnc1	CYP2C19 inh 98.4, CYP2C9 inhib 96.6
NC(=O)c1ccc([N+](=O)[O-])cc1SCc1ccccc1	none
CCCCc1cc(=O)oc2cc(C)cc(O)c12	CYP2C19 inh 55.1, CYP2C9 inhib 68.0
COc1ccc(NC(=O)C2CCC(CNc3c(N4CCC(C)CC4)c(=O)c3=O)CC2)cc1OC (centres undefined)	none
COC(=O)C1C(=O)C2=C(CC1C)NC(C)=C(C(=O)OCc1ccc(OC)cc1)C2c1ccc(C)o1 (centres undefined)	CYP2C19 inh 61, CYP2C9 inhib 80
N#Cc1ccsc1NC(=O)COc1ccc(-c2nnco2)cc1	CYP2C19 inh 78, CYP2C9 inhib 95
Cc1cccc(N(CC(=O)NC2CCCCC2)C(=O)CCC(=O)Nc2ccccn2)c1	Cav3 T inh -4.2
COc1ccc(S(=O)(=O)CCC(=O)NCCc2ccc(C)cc2)cc1	CYP2C19 inh 57.0, CYP2C9 inhib 75.1
CC(=O)NCCC(=O)Nc1ccc(C)c(F)c1	none
CCCCn1c(CN2CCN(c3cccc(Cl)c3)CC2)nc2c1c(=O)n(C)c(=O)n2C	CYP2C19 inh 56.3, CYP2C9 inhib 85.3, Cav3 T inh -6.88
CCOc1ccc(N2C(=O)c3cccnc3C2Nc2ccc(C)cc2)cc1 (centres undefined)	none
COCCN(C(=O)Nc1ccccc1)c1ccccc1C	none (no result: CYP2C19 activ, CYP2C19 inh, CYP2C9 inhib, CYP2C9 act)
CC1CCN(C(=O)C2Cc3ccccc3CN2S(=O)(=O)c2ccc(F)cc2)CC1 (centres undefined)	none
CCCCN(CCCC)C(=O)c1ccccc1NC(=O)CN1C(=O)c2ccccc2C1=O	CYP2C19 inh 92.0, CYP2C9 inhib 92.8
CCOc1cc(/C=N/NC(N)=O)cc(Br)c1OCC(=O)Nc1ccccc1C	CYP2C19 inh 58.8, CYP2C9 inhib 82.4
Cc1cc(C)cc(C(=O)N(NC(=O)Nc2ccc(Cl)cc2)C(C)(C)C)c1	none
CCOC(=O)C1=C(C)OC(N)=C(C#N)C1c1ccc(OC)c(C)c1OC (centres undefined)	CYP2C19 inh 73, CYP2C9 inhib 55
COC(=O)Cn1cnc2c1c(=O)n(C)c(=O)n2C	none (no result: CYP2C19 activ, CYP2C19 inh, CYP2C9 inhib, CYP2C9 act)
COCCNC(=S)N/N=C(\C)c1ccc(-n2ccnc2)cc1	CYP2C19 inh 99, CYP2C9 inhib 100

From PubChem BioAssay
